# Screening data deposited in PubChem by National Center for Advancing Translational Sciences (NCATS).
# Compounds with a hit are over-represented: about 2.4% of the library has one in this group of screens.
# D2 ag-1 – Beta-Arrestin HTS for Positive Allosteric Modulators of the Human D2 Dopamine Receptor: Agonists. 360,000 compounds, 0.084% hits. DiscoveRx PathHunter D2 beta-arrestin, luminescence, 90 min; 100% = 57 uM dopamine signal. D(2) dopamine receptor (Homo sapiens), P14416. activation, % (concentration not given with the values); in the data active = activation above about 40%
# Target sequence (P14416 whole entry, looked up): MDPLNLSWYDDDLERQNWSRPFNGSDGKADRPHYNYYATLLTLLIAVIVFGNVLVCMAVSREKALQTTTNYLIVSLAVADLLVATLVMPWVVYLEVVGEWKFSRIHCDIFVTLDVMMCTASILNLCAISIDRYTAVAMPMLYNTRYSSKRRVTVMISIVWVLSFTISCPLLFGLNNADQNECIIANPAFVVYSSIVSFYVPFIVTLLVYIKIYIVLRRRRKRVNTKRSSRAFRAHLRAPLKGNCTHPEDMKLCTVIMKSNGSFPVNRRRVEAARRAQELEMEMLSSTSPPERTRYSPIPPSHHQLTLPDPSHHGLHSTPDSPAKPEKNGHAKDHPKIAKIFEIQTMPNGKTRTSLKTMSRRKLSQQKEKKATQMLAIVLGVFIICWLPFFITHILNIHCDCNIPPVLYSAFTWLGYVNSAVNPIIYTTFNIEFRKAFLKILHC
#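 Agonist mode: compounds alone added to overnight-plated D2 PathHunter cells for 90 min at 37 C, with 57 uM final dopamine (EC100) defining full response. Beta-arrestin recruitment detected by chemiluminescent reagent, read after 1 h at ambient temperature.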
# D2 PAM-1 – HTS Assay for Positive Allosteric Modulators of the Human D2 Dopamine Receptor: Primary Screen for Potentiators. D(2) dopamine receptor (Homo sapiens), P14416. HEK293 T-REx D2, calcium flux, EC20 dopamine potentiation. potentiation, % at 10 µM. 340,000 compounds, 0.34% hits. AID 485347, 2010;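 active = potentiation over 3 SD above the plate norm, cut at about 30% in these data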; note: 0% is about no effect
#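 Primary screen. Calcium kinetics in induced HEK293 T-REx D2 cells: compound pre-addition 180 s, EC20 dopamine, 180 s more.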
# D2 PAM-2 – Beta-Arrestin HTS for Positive Allosteric Modulators of the Human D2 Dopamine Receptor: Potentiators | D(2) dopamine receptor (Homo sapiens), P14416 | DiscoveRx D2 beta-arrestin cells, luminescence, 90 min; 100% = 57 uM dopamine signal | potentiation, % (no concentration beside the values) | 360,000 compounds, 0.23% hits | AID 624464, 2012; in the data active = potentiation above about 50%
#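 PathHunter D2 cells, attached overnight at 37 deg C, received compound in DMSO plus dopamine at EC20 (50 nM final) for 90 min at 37 deg C. Beta-arrestin recruitment was read as luminescence after 1 h with detection reagent at ambient temperature.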
# D2 ag-2 – HTS Assay for Allosteric Agonists of the Human D2 Dopamine Receptor: Primary Screen for Agonists | D(2) dopamine receptor (Homo sapiens), P14416 | HEK293 T-REx D2 cells, calcium flux agonist mode | activation, % at 2 µM | 340,000 compounds, 0.53% hits;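 active = activation over 3 SD above normal in the single-dose calcium agonist read, cut at about 30% in these data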; note: 0% is about no effect
#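 In this primary screen, compounds producing a positive calcium signal within 180 s of addition to tetracycline-induced, force-coupled HEK293 Trex D2 cells are flagged; cells are dye-loaded with a no-wash calcium kit beforehand.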
# D2 antagonist – HTS Assay for Allosteric Antagonists of the Human D2 Dopamine Receptor: Primary Screen for Antagonists. D(2) dopamine receptor (Homo sapiens), P14416. 340,000 compounds, 2% hits. HEK293 TREx D2 cells, calcium flux, dopamine EC80. inhibition, % at 10 µM; in the data active = inhibition above about 30%; inactive = below that, where a call was filed; note: 0% is about no effect
#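 Dopamine at EC80 is the agonist stimulus; test compounds precede it by 180 s. Calcium flux read kinetically in a force-coupled, inducible HEK293 T-REx D2 cell line.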
# Starred values were filed as active, the others as inactive; . = not tested or not shown.
SMILES,D2 ag-1,D2 PAM-1,D2 PAM-2,D2 ag-2,D2 antagonist
COc1cc(C(=O)NCCC(=O)NC(C)CCc2ccccc2)cc(OC)c1OC (configuration not stated),-4,33*,-2,0,-8
COc1ccc(NC(=O)CN(C)C(=O)Cc2ccc3c(c2)OCCO3)cc1,2,0,4,1,-32
O=C1Nc2ccc(Br)cc2C12NNc1ccccc1O2 (configuration not stated),-7,-1,-23,5,2
O=C(NCCc1ccc(Cl)cc1)C1CCN(c2ncccn2)CC1,-2,10,-26,-2,61*
O=C(Cn1cc(C(=O)C2CCCCC2)c2ccccc21)Nc1ccccc1Cl,.,4,.,0,.
O=C(NCCc1ccccc1)c1ccc(Cn2c(SCc3ccccc3F)nc3cccnc32)cc1,.,-8,.,2,.
COc1ccc(/C(C)=N/Nc2nccnc2Cl)cc1,5,10,-5,0,36*
CCOc1ccc(Nc2c(S(=O)(=O)c3ccc(Cl)cc3)cnc3ccc(OC)cc23)cc1,.,5,.,0,.
COc1ccc(NC(=O)CSCC(=O)N(C)Cc2ccc3c(c2)OCCO3)cc1,2,-10,11,0,35*
CN(CCCNC(=O)c1ccc(/C=N/O)nc1)CCCN(C)Cc1ccccc1,1,-9,8,0,6
COc1cc(/C=C2\CCC(C)C3=C(c4cc(OC)c(OC)c(OC)c4)C(C#N)=C(N)OC32)cc(OC)c1OC (configuration not stated),0,.,-8,.,.
COc1ccc(/C=N/NC(=O)c2ccc(O)cc2O)cc1CSc1ccccn1,0,-15,-1,39*,19
COc1ccccc1N1CCN(CC(=O)Nc2ccc3c(c2)OCCO3)CC1,1,19,5,-1,-24
CNC(=S)N(CCc1c(C)[nH]c2ccc(F)cc12)Cc1cccnc1,6,31*,-11,0,-11
COc1ccc(-c2nnc(NC(=O)c3ccccc3C)o2)cc1,-3,-1,-2,-1,51*
O=C(Cc1cn2ccsc2n1)OCc1ccccc1,3,-3,-5,0,32*
O=C(O)CC(c1ccc(Br)cc1)N1Cc2ccccc2C1=O (configuration not stated),-2,1,1,0,42*
COc1c(N)c2c(c([N+](=O)[O-])c1OC)C(=O)OC2,0,.,1,.,.
COc1ccc(C(=O)Nc2ccc(Cl)c(Cl)c2)c(OC)n1,1,-9,-9,0,-2
CCOc1ccc(CCNC(=O)COC(=O)c2nccnc2N)cc1OCC,3,.,-3,.,.
COc1cccc(C2NC(=O)NC(C)=C2C(=O)OCC2CCCCC2)c1 (configuration not stated),-3,-6,-3,0,0
CC(NC(=O)CCC(=O)NC(C)c1ccccc1)c1ccccc1 (configuration not stated),-2,-3,-5,0,-17
Nc1nccc(-c2ccc(-n3cccc3)cc2)n1,-1,50*,-8,0,-6
COC(=O)[C@H]1C[C@H](OC(=O)Nc2cccs2)[C@@]2(O)CN(S(=O)(=O)c3ccc(C)cc3)CC2[C@H]1C(=O)OC (some centres not stated),-7,.,-2,.,.
CCOC(=O)C1CC2=C(CC(C)(C)CC2=O)N(CCOC)C1=O (configuration not stated),0,.,-4,.,.
SMILES,D2 ag-1,D2 PAM-1,D2 PAM-2,D2 ag-2,D2 antagonist
C=CCOc1c(Br)cc(/C=C(\C#N)C(N)=O)cc1OC,0,-4,-3,1,-2
CC1CC(C)CN(S(=O)(=O)c2ccc(NC(=O)C3CSC4(C)CCC(=O)N34)cc2)C1 (configuration not stated),-3,30*,-1,0,-11
C[C@@H](NC(=O)Cn1ccc(N)nc1=O)c1cccc2ccccc12,-1,.,-2,.,.
CC(C)(C)OC(=O)N1CCC(CNC(=O)c2ccc(F)cc2F)CC1,3,2,0,0,-3
COc1cc(OC)c(C2=NOC(C(=O)NCc3cccnc3)C2)cc1Cl (configuration not stated),3,2,54*,0,-1
CC(NC(=O)c1ccco1)C(c1cccs1)N1CCN(c2ccccc2F)CC1 (configuration not stated),-1,38*,8,-1,22
COCCNC(=O)C1CCCN(C(=O)c2nc3ccccc3s2)CC1 (configuration not stated),-3,.,-4,.,.
Cc1nc(N2CCc3ccccc3C2)[nH]c(=O)c1Cc1ccccc1,0,5,1,1,12
CS(=O)(=O)N(Cc1ccccc1)c1ccc(C(=O)Nc2cccc(Cl)c2)cc1,.,0,.,0,.
CCC(C)COC(c1ccccc1)(c1ccccc1)C(Oc1nc(C)cc(C)n1)C(=O)O (configuration not stated),9,-7,1,1,-4
COc1ccc(NC(=O)CSC2=Nc3ccccc3C3=NC(Cc4ccccc4)C(=O)N23)cc1Cl (configuration not stated),.,2,.,-1,.
CCCCNS(=O)(=O)c1ccc2nc(-c3cccs3)cc(C(=O)NCC(OC)OC)c2c1,.,13,.,0,-14
COc1ccc(-n2nc([N+](=O)[O-])c(=NCCc3ccc(Cl)cc3)n2O)cc1,14,15,87*,0,-1
COC(=O)C1=C(C)N(c2ccc(Cl)c(Cl)c2)C(=O)C1,-3,-4,-23,1,32*
COc1ccc(-n2c(=O)c3ccccc3n(Cc3ccccc3C)c2=O)c(OC)c1,.,-9,.,0,.
O=C(c1cc2c(s1)CCCC2)N1CCN(Cc2ccc3c(c2)OCO3)CC1,-3,-21,-39,0,75*
CC(=O)c1ccc(N2CCN(C(=O)c3cccs3)C(C)C2)c(F)c1 (configuration not stated),0,-2,-13,0,-1
CCOC(=O)C1=C[C@@H](C2CCCCC2)N(S(=O)(=O)c2ccc([N+](=O)[O-])cc2)[C@H]1c1ccccc1,6,.,12,.,.
CN(C)c1cc(Nc2ccc(O)cc2)c([N+](=O)[O-])c2nonc12,-7,9,-4,-2,-6
